# Screening data as filed in PubChem BioAssay.
# Pemphigus Ab inh: inhibitors of pemphigus antibody binding to human desmoglein-3. P32926. DSG3-coupled beads, scFv-anti-DSG3-GFP binding, flow cytometry; active compounds read low. binding (percent of control), % at 10 µM. 310,000 tested, 0.48% active;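 active = binding more than 3 SD below its plate's average and above zero; inconclusive = below that plate limit but binding exactly zero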;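 note: hits lower antibody fragment binding to DSG3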
# Target sequence (P32926 whole entry, looked up, the tested form may be a part): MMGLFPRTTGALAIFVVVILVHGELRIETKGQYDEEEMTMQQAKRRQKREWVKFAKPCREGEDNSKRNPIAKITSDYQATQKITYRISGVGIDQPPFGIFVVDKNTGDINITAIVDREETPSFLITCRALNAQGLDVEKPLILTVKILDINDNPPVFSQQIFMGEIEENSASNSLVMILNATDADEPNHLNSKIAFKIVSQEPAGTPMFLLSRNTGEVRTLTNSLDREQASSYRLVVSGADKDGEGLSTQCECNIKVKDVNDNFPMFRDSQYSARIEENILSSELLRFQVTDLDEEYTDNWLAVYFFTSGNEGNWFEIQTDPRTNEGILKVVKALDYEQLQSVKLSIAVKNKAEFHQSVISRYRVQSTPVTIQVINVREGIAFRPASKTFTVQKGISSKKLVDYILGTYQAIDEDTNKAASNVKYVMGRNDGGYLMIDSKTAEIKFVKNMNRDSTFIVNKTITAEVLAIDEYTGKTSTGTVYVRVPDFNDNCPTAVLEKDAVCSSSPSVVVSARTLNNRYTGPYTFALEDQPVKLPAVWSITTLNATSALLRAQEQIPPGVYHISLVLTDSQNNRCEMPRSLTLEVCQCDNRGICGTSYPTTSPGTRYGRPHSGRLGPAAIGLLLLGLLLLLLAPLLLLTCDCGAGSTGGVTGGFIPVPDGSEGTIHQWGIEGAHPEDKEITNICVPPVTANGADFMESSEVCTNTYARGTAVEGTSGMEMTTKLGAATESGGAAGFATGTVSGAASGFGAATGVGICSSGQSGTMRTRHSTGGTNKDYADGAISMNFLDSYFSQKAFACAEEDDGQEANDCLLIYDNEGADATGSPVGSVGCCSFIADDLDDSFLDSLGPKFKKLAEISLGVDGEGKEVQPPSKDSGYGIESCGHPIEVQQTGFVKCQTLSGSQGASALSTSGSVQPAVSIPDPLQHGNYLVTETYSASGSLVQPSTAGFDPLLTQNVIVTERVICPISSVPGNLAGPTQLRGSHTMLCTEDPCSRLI
# PfM18AAP inh-1: PfM18AAP enzyme inhibition. recombinant PfM18AAP, H-Glu-NHMec fluorogenic cleavage. 290,000 tested, 1.2% active. AID 1822. inhibition, % at 7.35 µM;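 active = inhibition above the campaign mean inhibition over all tested compounds plus 3 SD, cut at about 28% in these data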;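 note: 0% = plate median of test compound wells and 100% = 2 mM ZnCl2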
# pPAFAH FP inh: inhibitors of human plasma PAF acetylhydrolase (pPAFAH) | recombinant pPAFAH, FP-rhodamine probe fluorescence polarization | AID 463082 | 330,000 tested, 1.5% active | inhibition, % at 3.39 µM;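 active = inhibition above the mean inhibition across the screen plus 3 SD, cut at about 25% in these data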;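 note: inhibitors block binding of the rhodamine activity-based probe so polarization drops; 0% = enzyme with DMSO and 100% = wells lacking pPAFAH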
# PAFAH1B2 inh: PAFAH1B2 (human) inhibition. P68402. recombinant PAFAH1B2, FP-rhodamine activity probe, fluorescence polarization. inhibition, % at 3.39 µM. 340,000 tested, 1.2% active;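 active = inhibition above the mean of all tested compounds plus 3 SD, cut at about 24% in these data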;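 note: 0% = enzyme with DMSO and 100% = wells lacking PAFAH1B2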
# PAFAH1B3 FP inh: blocks human PAF acetylhydrolase 1B catalytic subunit 3; inhibition, % at 3.39 µM; recombinant PAFAH1B3, FP-rhodamine probe, fluorescence polarization; AID 492972; 340,000 tested, 0.28% active;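 active = inhibition above the screen-wide average of all tested compounds plus 3 SD, cut at about 25% in these data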;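 note: 0% = enzyme with DMSO only and 100% = wells lacking PAFAH1B3 protein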
# PAFAH2 inh: inhibitors of human PAFAH2; inhibition, % at 3.39 µM; 340,000 tested, 0.99% active; Q99487; recombinant PAFAH2, FP-rhodamine activity probe, fluorescence polarization;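 active = inhibition above the mean over all tested compounds plus 3 SD, cut at about 30% in these data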;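 note: inhibitors block probe labeling of enzyme so polarization drops; 0% = enzyme with DMSO and 100% = wells lacking PAFAH2 protein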
# PfM18AAP inh-2: confirmation of Plasmodium falciparum M18 aspartyl aminopeptidase inhibitors; shares compounds with PfM18AAP inh-1; recombinant PfM18AAP, H-Glu-NHMec fluorogenic cleavage; inhibition, % at 7.35 µM; 2,400 tested, 28% active; AID 2170;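 active = mean inhibition over replicate wells above the hit cutoff set for the earlier primary screen, cut at about 29% in these data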;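 note: 0% = median of test compound wells and 100% = 2 mM ZnCl2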
# CTSL1 confirm: counter-screen for PFM18AAP inhibitors: confirmation of human cathepsin L inhibitors; 2,400 tested, under 10 active; shares compounds with PfM18AAP inh-1; purified cathepsin L1, Z-Leu-Arg-MCA fluorescence; inhibition, % at 5.96 µM;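 active = average inhibition across replicates above the hit cutoff set in the earlier primary screen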;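 note: 0% = median of test compound wells and 100% = Z-Phe-Ala-diazomethylketone 1 µM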
# An asterisk follows results filed as active; ? = inconclusive; . = no result shown. Shown are actives, neighbours in structure and some others; about 3.8% of the full set was active somewhere.
SMILES,Pemphigus Ab inh,PfM18AAP inh-1,pPAFAH FP inh,PAFAH1B2 inh,PAFAH1B3 FP inh,PAFAH2 inh,PfM18AAP inh-2,CTSL1 confirm
COc1ccc(N2C(=O)C(C)(C)C2c2c(O)ccc3ccccc23)cc1 (centres undefined),105,8,-1,7,3,9,.,.
CCOC(=O)c1sc2nc(N3CCOCC3)c3c(c2c1N)CC(C)(C)N(C)C3,100,-9,0,1,-1,2,.,.
COc1cccc(/C=C2\SC(=O)N(CCC(=O)N3CCC(C(=O)O)CC3)C2=O)c1,104,35*,7,3,0,2,-38,3
COc1ccc(/C=C(\C#N)C(=O)Nc2cc(S(=O)(=O)N3CCOCC3)ccc2N2CCCC2)cc1,86,40*,1,-1,5,2,0,-4
O=c1[nH]c(SCCOc2cccc3ccccc23)nc2ccccc12,95,-6,3,2,3,-1,.,.
COc1cc(O)c(NC(C)=O)c2nonc12,127,33*,-2,5,7,-5,27,1
CCOC(=O)N1CCN(S(=O)(=O)c2ccc(C(=O)Nc3nnc(CC)o3)cc2)CC1,98,2,-7,5,16,9,.,.
COc1cc(Br)c(C2C(C#N)=C(N)Oc3n[nH]c(-c4cccnc4)c32)cc1OC (centres undefined),99,-7,4,0,1,2,.,.
S=C(Nc1ccccc1)Nn1cnnc1,101,65*,0,4,2,3,61*,5
O=C(NNc1ccc([N+](=O)[O-])cc1)Nc1ccccc1,97,55*,6,5,8,0,32*,1
CCCCOC(=O)c1ccc(O)cc1,101,6,0,2,6,2,.,.
COc1ccc(C(=O)NCc2nnc(SCC(=O)Nc3nnc(C)s3)o2)cc1OC,93,47*,0,5,3,2,-36,1
Cc1ccc(N2C(=O)c3ccccc3C2C(=O)c2ccc(C)c(C)c2O)cc1 (centres undefined),107,42*,12,-1,5,-8,-18,1
COC(=O)c1cc(O)c(O)c(O)c1,107,32*,0,8,22,5,-5,10
O=C(Nn1cnnc1)C1Cc2ccccc2CN1S(=O)(=O)c1ccc(F)cc1 (centres undefined),107,39*,5,15,3,-8,33*,-3
COc1ccc(CN(C)Cc2c(O)ccc3ccccc23)cc1,100,47*,3,2,13,7,-64,-2
CC(=O)Nc1cc(C(=O)OCC(=O)c2ccc(C)cc2)ccc1C,98,-1,21,6,2,22,.,.
CC(C)c1c(C#N)c(N)nc(SCC(=O)c2cc3ccccc3oc2=O)c1C#N,67,3,5,-4,3,-1,.,.
O=CN/C=C/c1cc(O)ccc1O,78*,61*,18,7,23,11,83*,0
Cc1cc(CNC(=O)c2ccc3c(c2)OCO3)c2ccccc2n1,101,33*,3,5,9,-3,10,-3
Cc1c(C(=O)c2no[n+]([O-])c2C(=O)c2cnn(C)c2C)cnn1C,99,59*,4,12,8,9,77*,5
NNc1ncnc2c1cnn2-c1ccccc1,95,36*,-2,1,3,-4,-3,-1
Cc1ccc(C(=O)NCC(=O)OCC(=O)Nc2ccc(Cl)cc2C(F)(F)F)cc1C,101,0,18,-2,9,4,.,.
COc1ccc(/C(=N\Nc2ccccc2C(=O)O)c2ccccc2)cc1,111,38*,19,2,4,3,-12,0
O=C(c1ccc(Cl)cc1)c1c[nH]c(C(=O)NNc2ccccc2)c1,99,33*,7,2,3,-2,-6,-1
SMILES,Pemphigus Ab inh,PfM18AAP inh-1,pPAFAH FP inh,PAFAH1B2 inh,PAFAH1B3 FP inh,PAFAH2 inh,PfM18AAP inh-2,CTSL1 confirm
CC(OC(=O)C1CCCC1)C(=O)Nc1ncc(Cl)cc1Cl (centres undefined),.,.,2,6,15,8,.,.
O=C1CSC(=S)N1N=C1CCCCCC1,99,39*,11,-3,-5,-3,1,-1
COC(=O)c1cn(C(=O)c2cccc(C)c2)c2ccccc12,112,-1,5,2,0,4,.,.
CCN(C(=O)COC(=O)CC1CCCCC1)c1c(N)n(Cc2ccccc2)c(=O)[nH]c1=O,102,.,-3,6,1,7,.,.
COCCCNC(=O)c1ccc2c3c(onc13)-c1ccccc1C2=O,100,0,9,3,5,-4,.,.
COc1ccc(CCNCC(=O)Nc2ccccc2C(F)(F)F)cc1,100,-8,-5,.,.,.,.,.
Cc1cc(=O)[nH]c2c(N=Nc3ccc(O)cc3)c(N)nn12,105,61*,.,7,8,13,62*,6
COc1ccc(S(=O)(=O)N2CCN(C(=S)Nc3ccc(S(N)(=O)=O)cc3)CC2)cc1,101,12,-1,5,14,4,.,.
COc1ccc(Nc2nc(N/N=C/c3ccc(N(C)C)cc3)nc(C)c2[N+](=O)[O-])cc1,76,49*,9,1,-8,-6,-53,-1
NS(=O)(=O)c1ccc(NC(=O)CSc2ncn[nH]2)cc1,104,19,2,3,3,0,.,.
O=C1NC(=O)/C(=C\c2ccc(N3CCOCC3)o2)N1,107,37*,3,11,8,6,-30,-6
Nc1nc(Sc2ccc([N+](=O)[O-])cc2[N+](=O)[O-])n[nH]1,.,57*,8,9,8,4,56*,1
O=[N+]([O-])c1ccc(S(=O)Cc2ccccc2)c([N+](=O)[O-])c1 (centres undefined),98,.,.,2,7,6,.,.
CC(OC(=O)C1=COCCO1)C(=O)Nc1ncc(Cl)cc1Cl (centres undefined),107,.,.,47*,-6,1,.,.
Cc1cccc(C)c1NC(=O)CSCC(=O)c1ccc(O)c(O)c1,.,48*,7,1,5,20,-1,5
O=C(NCc1ccc(Cl)cc1)c1cccc(NC2=NC3CS(=O)(=O)CC3S2)c1 (centres undefined),97,3,3,15,7,1,.,.
Clc1ccccc1C1Nc2cccc3cccc(c23)N1,119,16,12,0,9,7,.,.
